13 compounds from PubChem BioAssay (NCI) can be followed below.

Holding throughout (test): NCI-60 one-dose screen, 48 h (100 = growth as untreated, 0 = no growth, -100 = all killed)
Common to all, as to conditions: 10 µM unless noted

Assay [1] deals with HCT-15 colon.
Assay [2] deals with HT29 colon.
The test system of assay [3] is SNB-75 CNS.
The test system of assay [4] is SNB-19 CNS.
Assay [5] concerns U251 CNS.
Assay [6] has as its system PC-3 prostate.
In assay [7] the test system is SK-MEL-5 melanoma.
Assay [8] has as its system UACC-62 melanoma.
For assay [9], the system named is LOX IMVI melanoma.
Assay [10] relates to SK-MEL-28 melanoma.
The test system of assay [11] is SK-MEL-2 melanoma.
Assay [12] concerns EKVX NSCLC.
Assay [13] relates to SN12C renal.
Assay [14] has as its system UO-31 renal.
The test system of assay [15] is TK-10 renal.
The subject of assay [16] is ACHN renal.
Assay [17] relates to CAKI-1 renal.
Assay [18] deals with A498 renal.
For assay [19], the system named is CCRF-CEM leukemia.
Assay [20] has as its system MOLT-4 leukemia.

Compounds without any hit were thinned out: in the full panel of roughly 83,000, 20% have a hit.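 Assay: single dose, 48 h. Readout: percent growth (0 = no net growth; negative = cell death). Active: <10.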 Unmarked numbers belong to inactive results. Active and inactive are the calls of the source.

With `CC(C)Cc1nc(Nc2ccccc2)[nH]c(=O)c1C#N`, the growth in [1] is 60.5%; in [2], 51.7%; in assay [3], 62.4%; in [4], 54.8%; in assay [5] it was 55.8%; in [6], 38%. Besides, the growth in assay [7] was 48.7%; in assay [8] it was 19.5%; in assay [9], 48.7%; in assay [10] it was 55.9%; in assay [11], 40.5%; in assay [12], 59.4%. The growth in [13] is 52.8%; in assay [14], 14%; in [15], 82%; in [16] it was 57.5%; in assay [17] it was 50.9%; in assay [18] it was 19.4%. The growth is 60.2% in assay [19] and 61.6% in assay [20].

`COCCOC(C)C(/C=N/NC(N)=S)=N/NC(N)=S` (stereo not given): the growth in assay [1] was 51.8%; in assay [2], 39.5%; in [3], 120%; in assay [4] it was 92.8%; in [5], 48.5%; in [6] it was 27.9%. For the same compound, the growth in assay [7] is 60.8%; in [8], 67.1%; in [9], 51.1%; in assay [10], 90.1%; in assay [11], 82.5%; in assay [12], 55.7%. Also, the growth in [13] is 76.5%; in assay [14] it was 79.1%; in assay [15], 92.5%; in [16] it was 66.7%; in assay [17], 82.6%; in assay [18], 107%. Further, the figures for the growth in assay [19] and in assay [20] were 42.6% and 16.7%, respectively.

Consider `CCN(CC)CCOc1ccc2ccc(=O)oc2c1`, for which the growth in assay [1] was 104%; in assay [2], 102%; in [3] it was 107%; in assay [4], 98.5%; in assay [5] it was 101%; in [6], 21.3%. The growth was 102% in [7]; 94.8% in assay [8]; 101% in [9]; 99.6% in assay [10]; 103% in assay [11]; 105% in [12]. In addition, the growth is 100% in assay [13]; 82.9% in [14]; 97.7% in [15]; 97% in assay [16]; 90.9% in assay [17]; 98.5% in assay [18]. In addition, the values for the growth in assay [19] and in assay [20] were 3.66% (active) and 4.48% (active), respectively.

On to `Cc1c(C(C)(C)O)cn2ncnc(Oc3ccc(NC(=O)Nc4ccc(Cl)c(C(F)(F)F)c4)c(F)c3)c12`, for which the growth in [1] was 55.5%; in assay [2], 61.1%; in assay [3] it was 36.5%; in assay [4], 53.2%; in [5], 47%; in assay [6] it was 39.2%. For the same compound, the growth in assay [7] is 61.4%; in assay [8] it was 72%; in assay [9] it was 59.7%; in [10] it was 71.3%; in assay [11], 94.7%; in assay [12], 56.3%. In addition, the growth was 57.6% in assay [13]; 69.9% in [14]; 85.1% in [15]; 39.5% in [16]; 47.9% in assay [17]; 29.5% in assay [18]. The results for the growth in [19] and in [20] were 29.2% and 32.2%, respectively.

On to `CN1CCN(Cc2ccc(NC(=O)c3cncc(C#Cc4cnc(N)cc4C#N)c3)cc2C(F)(F)F)CC1`, for which the growth in assay [1] was 15.4%; in assay [2], 5.78% (active); in assay [3], 33.2%; in assay [4] it was 39.1%; in assay [5], 20.1%; in [6], 11.7%. In addition, the growth was 9.34% (active) in assay [7]; -12.9% (active) in assay [8]; -84.6% (active) in [9]; 0.973% (active) in assay [10]; -65.9% (active) in assay [11]; 34.3% in assay [12]. In addition, the growth in [13] is 13.5%; in assay [14], 1.25% (active); in assay [15], 19.4%; in [16] it was 10.3%; in assay [17], -9.35% (active); in [18], -8.99% (active). Moreover, the growth in [19] was 6.94% (active); in assay [20], 4.83% (active).

Turning to `C=CN(C(=O)N1CCN(c2cc3c(cc2F)c(=O)c(C(=O)O)cn3C2CC2)CC1)c1nc(-c2ccccc2)cs1`, the growth was 102% in assay [1]; 93.1% in assay [2]; 109% in assay [3]; 96% in assay [4]; 101% in assay [5]; 91.1% in assay [6]. In addition, the growth was 95.7% in assay [7]; 86% in assay [8]; 77.5% in [9]; 101% in assay [10]; 88.3% in assay [11]; 109% in assay [12]. Besides, the growth in [13] is 92.8%; in assay [14], 84.7%; in assay [15] it was 105%; in assay [16], 91.1%; in assay [17] it was -82.3% (active); in assay [18] it was 76%. The results for the growth in assay [19] and in assay [20] were 93.2% and 88.2%, respectively.

For the compound `CS(=O)/C(C#N)=C\C=C\c1cccc(Cl)c1` (stereo not given), the growth is -6.41% (active) in assay [1]; 8.51% (active) in [2]; 22.5% in assay [3]; 27.2% in [4]; 17.3% in assay [5]; 30.6% in assay [6]. Further, the growth in assay [7] was 32.3%; in assay [8], 0.315% (active); in assay [9] it was -53.2% (active); in [10] it was 24.8%; in assay [11] it was 31.9%; in assay [12], 38.9%. Moreover, the growth was 19.9% in assay [13]; 21.4% in [14]; 35% in assay [15]; 3.18% (active) in assay [16]; 20.5% in assay [17]; 12.1% in assay [18]. Moreover, the growth in [19] was 2.45% (active); in assay [20] it was 7.07% (active).

In the case of `CCOC(=O)/C=C1\S/C(=N\Nc2cc(=O)[nH]c3ccc(Br)cc23)N(c2ccccc2)C1=O`, the growth is 42.3% in assay [1]; 104% in assay [2]; 80.4% in assay [3]; 90.4% in assay [4]; 77.1% in [5]; 44.1% in [6]. For the same compound, the growth in assay [7] was 98.3%; in assay [8] it was 78.6%; in assay [9] it was 90.6%; in assay [10], 95.3%; in [11], 99.3%; in assay [12], 97.2%. In addition, the growth is 78.9% in assay [13]; 60.1% in assay [14]; 90.8% in [15]; 73% in [16]; 69.9% in assay [17]; 95.6% in assay [18]. Also, the results for the growth in assay [19] and in [20] were 10.5% and 21.4%, respectively.

`O=C(Nc1ccc(Oc2cccc(Cl)c2)c(Cl)c1)c1cccnn1`: the growth is 56.7% in [1]; 89.9% in assay [2]; 77.7% in assay [3]; 89.5% in [4]; 76.7% in assay [5]; 57.2% in assay [6]. Moreover, the growth in assay [7] was 83.8%; in assay [8], 74.7%; in assay [9], 88.5%; in assay [10] it was 99.4%; in assay [11], 102%; in assay [12] it was 87.3%. For the same compound, the growth in assay [13] was 83.2%; in [14], 64.9%; in assay [15] it was 75%; in [16], 97.9%; in assay [17], 80.8%; in assay [18], 87.4%. Further, the results for the growth in assay [19] and in assay [20] were 84% and 80.1%, respectively.

Consider `Cc1ccc(S(=O)(=O)c2nc(-c3ccccc3)oc2SCC(N)=O)cc1`, for which the growth is 95.3% in assay [1]; 85.7% in assay [2]; 90.4% in [3]; 99.5% in assay [4]; 105% in assay [5]; 85.6% in assay [6]. Moreover, the growth is 94.9% in assay [7]; 105% in [8]; 96% in [9]; 108% in assay [10]; 94.3% in [11]; 95.8% in assay [12]. The growth in assay [13] was 106%; in assay [14], 85.5%; in assay [15] it was 85.7%; in assay [16] it was 99.5%; in [17], 87.3%; in assay [18], 80.3%. In addition, the growth in assay [19] was 102%; in [20] it was 90.6%.

As for `C=CN(C(=O)N1CCN(c2cc3c(cc2F)c(=O)c(C(=O)O)cn3C2CC2)CC1)c1nc(-c2ccc(Cl)cc2)cs1`, the growth in assay [1] is 24.6%; in assay [2] it was 40.2%; in [3], 80%; in assay [4] it was 59.5%; in [5] it was 23.6%; in assay [6], 40.3%. Further, the growth in assay [7] is 81.9%; in assay [8], 60.3%; in assay [9], 28.6%; in assay [10] it was 62%; in assay [11], 86.5%; in assay [12], 81.8%. In addition, the growth in assay [13] was 54.5%; in [14], 55.9%; in assay [15], 83.6%; in assay [16] it was 70.5%; in [17], 2.83% (active); in assay [18], 56%. In addition, the growth in assay [19] was 33.5%; in assay [20], 58.2%.

As for `CS(=O)(=O)Nc1cc(-c2ccc3ncnc(Nc4ccc5c(cnn5Cc5ccccc5F)c4)c3c2)cnc1Cl`, the growth is 79.4% in [1]; 51% in assay [2]; -15.7% (active) in [3]; 49.1% in assay [4]; 46.3% in [5]; 37.5% in [6]. The growth in [7] was 26.3%; in assay [8] it was 19.4%; in assay [9], 25.9%; in assay [10], 17.5%; in [11], 15.3%; in assay [12] it was 52.2%. In addition, the growth in assay [13] was 23.3%; in assay [14] it was 43.2%; in [15] it was 30.6%; in assay [16] it was 59%; in assay [17] it was 27.3%; in assay [18] it was -14.1% (active). For the same compound, the growth in assay [19] was 31.1%; in assay [20], 16.4%.

Consider `Cc1cc(O)cc(-c2nn(C)cc2-c2cc(N3CCOCC3)nc(-c3cccnc3)n2)c1`, for which the growth in [1] is 22.7%; in [2], 17.4%; in assay [3], 1.48% (active); in assay [4], 33.8%; in assay [5] it was 21.5%; in [6] it was 22.7%. Besides, the growth in assay [7] is 1.65% (active); in assay [8] it was 18.1%; in assay [9], 25.6%; in assay [10], 46.8%; in assay [11], 51.5%; in [12], 52.3%. In addition, the growth is 32.3% in [13]; 30.5% in assay [14]; 51.6% in [15]; 37.9% in [16]; 43.9% in assay [17]; -36.3% (active) in [18]. The results for the growth in [19] and in assay [20] were 24.3% and 26.8%, respectively.
